Screening results as filed in PubChem BioAssay.
Hits are enriched below; roughly 3.9% of the tested compounds scored in any of these assays.
Mtb FBA inh: inhibits M. tuberculosis FBA enzyme | P9WQA3 | purified M. tuberculosis FBA, fluorescence read-out | inhibition, % at 1 µM | hit rate 2.3% among 360,000; in the data active means inhibition above about 27%
Target sequence (P9WQA3 whole entry, looked up): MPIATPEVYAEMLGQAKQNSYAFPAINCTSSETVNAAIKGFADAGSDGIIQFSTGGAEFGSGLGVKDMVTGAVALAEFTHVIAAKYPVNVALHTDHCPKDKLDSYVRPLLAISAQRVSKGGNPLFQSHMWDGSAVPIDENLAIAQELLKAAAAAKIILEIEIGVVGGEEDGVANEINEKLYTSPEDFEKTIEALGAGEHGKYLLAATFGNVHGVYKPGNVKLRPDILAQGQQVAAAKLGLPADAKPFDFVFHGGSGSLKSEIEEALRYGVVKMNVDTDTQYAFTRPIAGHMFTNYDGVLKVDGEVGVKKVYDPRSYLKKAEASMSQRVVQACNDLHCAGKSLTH
GDH-TPI inh: counter-screen for M. tuberculosis FBA inhibitors: GDH-TPI coupled enzymes. hit rate 1.2% among 360,000. GDH-TPI coupled enzyme counterscreen, NADH absorbance. inhibition, % at 4.8 µM; in the data active means inhibition above about 30%
PrPC surface inh: cell surface PrPC inhibition, primary TR-FRET screen; TR-FRET read-out; AID 720596; inhibition, % at 13.8 µM; P04156; hit rate 0.43% among 370,000; in the data active means inhibition above about 24%
BH1578 lux ind: induces V. cholerae light production without autoinducers. V. cholerae BH1578 lux reporter, luminescence, 6 h. activation, % at 18.7 µM. hit rate 0.16% among 350,000; in the data active means activation mostly above about 9.7%, no sharp cut-off
SARS 3CLpro inh: SARS-CoV 3CLpro protease inhibition; AID 1706; recombinant SARS-CoV 3CLpro, quenched FRET peptide cleavage; P0C6X7; hit rate 0.14% among 290,000; inhibition, % at 6 µM; in the data active means inhibition above about 12%
Large screens that a line does not name were inactive.

COCCCNC(=O)c1c(N)n(-c2ccc(S(N)(=O)=O)cc2)c2nc3ccccc3nc12	Mtb FBA inh active
O=C(NNC1=Nc2ccccc2SC1)c1ccc(Cl)cc1	GDH-TPI inh 38
COc1ccc(/C(N)=N/OC(=O)CN(C)S(=O)(=O)c2ccc(C)cc2)cc1	none
O=C(CCNc1n[nH]c(=O)[nH]c1=O)N/N=C/c1ccc(Cl)cc1	none
COc1ccc(C2CC(c3ccc(C(F)(F)F)cc3)=NN2c2ccc(S(N)(=O)=O)cc2)cc1 (stereo unspecified)	Mtb FBA inh 155 (no result: SARS 3CLpro inh)
CC(C)c1cccc(-c2ccc3c(c2)S(=O)(=O)c2cccc(C(=O)O)c2C3=O)c1	GDH-TPI inh 31 (no result: SARS 3CLpro inh)
COc1ccc2c(c1)oc(=O)c1c3ccccc3[nH]c21	none
Nc1c(C(=O)NCCN2CCOCC2)c2nc3ccccc3nc2n1CCc1ccccc1F	Mtb FBA inh 124
COc1ccccc1COc1ccc2c(C)c(CCC(=O)O)c(=O)oc2c1C	none
CCCCNC(=O)COC(=O)CNC(=O)c1cc(Cl)cc([N+](=O)[O-])c1	none
O=C(NCc1ccc(F)cc1)c1ccc(CS(=O)(=O)Cc2ccc(F)cc2)o1	none
CC1(C)CC(=O)C(C=Nc2ccccc2)=C(O)C1	none
CCC1(C)Cc2ccccc2-c2nc(-c3ccccc3)oc(=O)c21 (stereo unspecified)	none
CS(=O)(=O)c1ccc(-c2cn3cc(C(=O)O)ccc3n2)cc1	Mtb FBA inh 114
CCOC(=O)N1CCN(C(=O)CCl)CC1	none
Cc1ccsc1/C=N/NC(=O)c1c[nH]c2ccccc12	GDH-TPI inh 45
CC(OC(=O)c1ccc(S(=O)(=O)NCc2ccco2)cc1)C(=O)Nc1ccc(Cl)cn1 (stereo unspecified)	none
O=C(O)CCc1ccc(S(=O)(=O)Nc2cc(C(F)(F)F)ccc2N2CCCC2)cc1	none (no result: SARS 3CLpro inh)
CC(=O)Nc1nc2n(n1)C(c1ccc(Cl)cc1)C=C(C)N2 (stereo unspecified)	Mtb FBA inh 119.4
Clc1ccc(-c2nnc3n2-c2ccccc2SC3)cc1	none
O=C(CCc1ccccc1)NNC(=O)Nc1cccc(Cl)c1	none
CN(C)c1ccc(-c2csc(C(O)c3cccc(Cl)c3)n2)cc1 (stereo unspecified)	none (no result: SARS 3CLpro inh)
O=C(N/N=C/c1ccc(N2CCOCC2)cc1)c1cccs1	GDH-TPI inh 32
COC(=O)COc1cc(OCC(=O)OC)c2c(C)c(Cl)c(=O)oc2c1	Mtb FBA inh active
COCCN(Cc1ccc(C)cc1)C(=O)[C@H]1O[C@@H](n2cnc3c(N)ncnc32)[C@H](O)[C@@H]1O	none (no result: GDH-TPI inh, BH1578 lux ind, SARS 3CLpro inh)
Nc1ccc(C(=O)N/N=C\C=C\c2cccc([N+](=O)[O-])c2)cc1	GDH-TPI inh 43
O=C(N/N=C/c1ccc(N2CCOCC2)cc1)c1ccncc1	none (no result: SARS 3CLpro inh)
COc1ccc(/C=C(/C(=O)c2ccc(Cl)cc2Cl)n2cncn2)cc1	GDH-TPI inh 32
N#CCc1c(C#N)c(N)nc(Nc2ccccc2)c1C#N	GDH-TPI inh 31.4
O=C(Nc1nnc(-c2ccco2)o1)c1ccc(Cl)cc1	none
COc1c(-c2ccc(O)c(O)c2)oc2cc(O)cc(O)c2c1=O	none (no result: SARS 3CLpro inh)
COc1ccc(-n2c(COc3ccccc3)nnc2SCC(=O)Nc2ccc(OCc3ccccc3)cc2)cc1	none (no result: Mtb FBA inh, GDH-TPI inh, BH1578 lux ind, SARS 3CLpro inh)
C=CCNC(=O)/C(C#N)=C/c1c(N2CC(C)OC(C)C2)nc2ccccn2c1=O (stereo unspecified)	Mtb FBA inh 126.3
C[C@@H]1[C@@H](O)C[C@@]2(CC(=O)c3ccccc3O2)O[C@H]1c1ccccc1	none (no result: Mtb FBA inh, GDH-TPI inh, BH1578 lux ind, SARS 3CLpro inh)
COc1ccc(C(=O)NC(=S)Nc2ccc(S(=O)(=O)Nc3cc(OC)nc(OC)n3)cc2)cc1	none
COc1cccc(/C=N/Nc2nc3ccccc3[nH]2)c1O	GDH-TPI inh 36
CCCCCC(=O)c1ccc(O)cc1O	none
CCOC(=O)[C@H]1[C@H]2COc3ccccc3[C@@H]2N2C(=O)CNC(=O)[C@@]12C	none (no result: SARS 3CLpro inh)
Cc1cc2c(C)c(C)c(=O)[nH]c2cc1N	Mtb FBA inh active, GDH-TPI inh 35
CCOC(=O)c1ccc(Nc2nc(C(=O)OCC)nc3ccccc23)cc1	GDH-TPI inh 35.0
O=C(CCCn1c(SCc2cc(=O)n3cc(Cl)ccc3n2)nc2ccccc2c1=O)NCC1CCCO1 (stereo unspecified)	none
CCCCn1c(SCCN2CCCCC2)nc2c1c(=O)n(C)c(=O)n2C	none (no result: SARS 3CLpro inh)
O=c1nc2ccc(Cl)cn2c2ccc(S(=O)(=O)N3CCOCC3)cc12	Mtb FBA inh 176
CCOC(CCNC(=O)CCC(=O)Nc1ccc2nc(N3CCN(C)CC3)cc(C)c2c1)OCC	none
N#C/C(=C\c1ccc(OCc2ccc(C(=O)O)cc2)cc1)C(=O)NCc1ccccc1	GDH-TPI inh 36
Cc1cccn2c(=O)c3cc(C(=O)NCC4CCCO4)c(=N)n(CCN4CCOCC4)c3nc12 (stereo unspecified)	Mtb FBA inh 145
N#CCCN(C(=O)CSc1nc2nc(-c3cccs3)cc(C(F)(F)F)c2c(=O)[nH]1)c1ccccc1	none
O=C(Nc1nc2cc3c(cc2s1)OCCO3)c1ccco1	GDH-TPI inh 35
COc1ccc2cc(C(=O)C3CCCN(C(=O)c4cc(=O)n(C)c(=O)n4C)C3)ccc2c1 (stereo unspecified)	Mtb FBA inh 125
CCCCCCCC/C=C\CCCCCCCC(=O)NCCO	none (no result: SARS 3CLpro inh)
COc1cc(/C=N/NC(=O)c2ccc3c(c2)OCCO3)cc(Cl)c1O	none
COc1ccc(/C=N/NC(=O)CSc2nnc(CCCc3ccc(OC)c(C)c3)o2)cc1	BH1578 lux ind 33.3
Cc1nc(CC(=O)c2ccc(O)cc2O)cs1	GDH-TPI inh 32.5
COc1ccc(OCc2nnc3n2N=C(c2ccc(C)cc2)CS3)cc1	BH1578 lux ind active
CC1C2=C(CC(C)(C)CC2=O)NC2=C1C(=O)CC(C)(C)C2	Mtb FBA inh active
C=CCn1c(=O)c2c(nc(-n3nc(C)cc3C)n2C)n(C)c1=O	none
O=C(NCCc1ccccc1)c1coc(=O)c(Br)c1	GDH-TPI inh 41.4
CC(=C\C=O)/C(C)=C/CC[C@@H]1O[C@@H]2C[C@@H]3O[C@](C)(C[C@H]4C[C@H](O)[C@@H]5O[C@@H]6C[C@H](O)[C@@H](C)O[C@@]6(C)CC[C@H]5O4)[C@@H](O)CC[C@@]3(C)O[C@H]2[C@@H](O)[C@@H]1C	none (no result: Mtb FBA inh, GDH-TPI inh, BH1578 lux ind, SARS 3CLpro inh)
Cc1nn(-c2ccccc2)c2nc(N)c(C(N)=O)cc12	Mtb FBA inh 71
COc1ccc(S(=O)(=O)N2CCOCC2)cc1NC(=O)C1CCN(S(=O)(=O)c2ccc(Cl)cc2)CC1	none (no result: SARS 3CLpro inh)
O=C(O)/C=C/c1cn(-c2ccccc2)nc1-c1ccccc1	none
CNc1oc(-c2cccs2)nc1C#N	Mtb FBA inh active
N#Cc1nc(-c2cccc3ccccc23)oc1NCC1CCCO1 (stereo unspecified)	Mtb FBA inh active
Cc1noc(C)c1NC(=O)N(C)C[C@H]1Oc2ccc(NC(=O)Nc3ccc4c(c3)OCO4)cc2C(=O)N([C@H](C)CO)C[C@@H]1C	none (no result: SARS 3CLpro inh)
COc1ccc(N2C[C@@]3(O)CC[C@@H](O)[C@@H](OC)[C@@H]3[C@@](C)(O)[C@@H]2CC=C(C)C)cc1	none (no result: Mtb FBA inh, GDH-TPI inh, BH1578 lux ind, SARS 3CLpro inh)
CN(C)S(=O)(=O)c1cccc(NC(=O)COC(=O)c2cc(-c3cccc(Br)c3)nc3ccccc23)c1	GDH-TPI inh 32
Cc1cccc(N2CN=c3s/c(=C\c4ccccn4)c(=O)n3C2)c1	GDH-TPI inh 64
O=C(NCCOC12CC3CC(CC(C3)C1)C2)c1cccc(Br)c1	none
COc1ccc2cc3c(N)nn(C(=O)c4ccccc4Cl)c3nc2c1	GDH-TPI inh 35.8
CC(=O)c1ccc(N2CCN(c3ccc(S(=O)(=O)NCCCN(C)C)cc3[N+](=O)[O-])CC2)cc1	GDH-TPI inh 57
